Source: PubChem BioAssay (NCATS)
Several values for one entry are separate records, joined by “and”; a condition that tells them apart may be missing. Equal values may be shown once. Records with an inconclusive call do not appear. Entries that show only a call come without a potency. Activity calls are given as the source filed them. Unless noted, calls come from the whole dose curve.

Columns and labels:
[1] = biological target: Estrogen receptor (Homo sapiens) (UniProt P03372); test: qHTS assay for small molecule antagonists of estrogen receptor alpha signaling (AID 588513; active = well fitted curve in the direction sought with a large enough effect in the signal ratio, with a control signal flat, not every such curve was filed as active; the % refers to the signal ratio)
Estrogen receptor (Homo sapiens), sequence (P03372 whole entry, looked up): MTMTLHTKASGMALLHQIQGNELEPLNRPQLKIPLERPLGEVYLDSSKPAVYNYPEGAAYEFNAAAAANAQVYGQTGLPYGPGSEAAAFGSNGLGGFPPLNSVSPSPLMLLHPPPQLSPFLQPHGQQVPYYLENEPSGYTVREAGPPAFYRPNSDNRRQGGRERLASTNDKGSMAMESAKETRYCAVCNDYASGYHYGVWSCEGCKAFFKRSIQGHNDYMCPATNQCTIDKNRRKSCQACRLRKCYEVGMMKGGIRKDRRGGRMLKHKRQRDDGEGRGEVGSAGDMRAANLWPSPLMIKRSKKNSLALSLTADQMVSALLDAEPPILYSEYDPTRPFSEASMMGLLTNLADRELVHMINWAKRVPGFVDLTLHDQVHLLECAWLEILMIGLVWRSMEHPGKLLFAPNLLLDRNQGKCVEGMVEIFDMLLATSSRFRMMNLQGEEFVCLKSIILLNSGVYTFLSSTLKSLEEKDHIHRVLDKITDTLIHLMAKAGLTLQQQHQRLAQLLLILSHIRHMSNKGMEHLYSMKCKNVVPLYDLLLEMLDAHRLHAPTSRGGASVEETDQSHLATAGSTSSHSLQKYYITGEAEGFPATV
In short: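 Cells were plated at 5000/well and incubated 4 h at 37 C. Compounds were added as 1:2 dilution series, duplicates. 17-beta-estradiol (0.5nM final) was added for 18 h before CCF4 detection.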

[2] = biological target: Estrogen receptor (Homo sapiens) (UniProt P03372); test: qHTS assay for small molecule agonists of estrogen receptor alpha signaling (AID 588514); note: nearly all actives have a fitted effect of over 70% in size
In short: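 EC50 and efficacy came from Hill fits of beta-lactamase reporter signal (CCF4 dye, 2 h at room temperature) scaled between DMSO and 20 nM 17-beta-estradiol. Agonist mode: HEK293 ER-alpha-UAS-bla cells in charcoal/dextran-stripped serum medium, 18 h compound exposure at 37 C.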

[3] = biological target: Glucocorticoid receptor (Homo sapiens) (UniProt P04150); test: qHTS assay for small molecule antagonists of glucocorticoid receptor signaling (AID 588533; active = well fitted inhibition curve with a large enough effect in the signal ratio, with a control signal flat, not every such curve was filed as active; the % refers to the signal ratio;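 note: cells stimulated with 2 nM dexamethasone as agonist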)
Glucocorticoid receptor (Homo sapiens), sequence (P04150 whole entry, looked up): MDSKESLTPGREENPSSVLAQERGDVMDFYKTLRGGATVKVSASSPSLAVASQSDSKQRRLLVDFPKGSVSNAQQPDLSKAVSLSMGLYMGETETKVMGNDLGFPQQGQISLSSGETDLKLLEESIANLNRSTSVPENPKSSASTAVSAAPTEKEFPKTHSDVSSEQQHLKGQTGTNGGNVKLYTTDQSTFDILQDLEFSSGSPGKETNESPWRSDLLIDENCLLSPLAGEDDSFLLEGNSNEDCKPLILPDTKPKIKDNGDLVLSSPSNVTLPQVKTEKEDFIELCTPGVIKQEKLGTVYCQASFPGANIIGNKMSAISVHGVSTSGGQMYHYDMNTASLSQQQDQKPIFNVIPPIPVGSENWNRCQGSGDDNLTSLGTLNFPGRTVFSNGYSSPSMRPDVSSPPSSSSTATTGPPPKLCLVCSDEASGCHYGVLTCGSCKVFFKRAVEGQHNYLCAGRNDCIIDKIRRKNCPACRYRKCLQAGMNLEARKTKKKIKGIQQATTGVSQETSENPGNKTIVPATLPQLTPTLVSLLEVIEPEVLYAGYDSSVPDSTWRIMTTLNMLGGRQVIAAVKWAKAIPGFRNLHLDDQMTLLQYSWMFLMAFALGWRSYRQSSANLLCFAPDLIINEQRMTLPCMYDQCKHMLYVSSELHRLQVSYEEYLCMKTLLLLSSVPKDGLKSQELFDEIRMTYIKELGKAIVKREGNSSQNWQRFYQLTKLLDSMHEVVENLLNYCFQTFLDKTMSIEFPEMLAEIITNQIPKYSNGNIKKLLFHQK
In short: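 Antagonist-mode qHTS: compound titrations added to GRE-bla HeLa cells, then dexamethasone 2 nM final; 18 h, 37 C. CCF4 FRET fluorescence normalized to dexamethasone and DMSO; IC50 from Hill fit.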

[4] = biological target: Peroxisome proliferator-activated receptor delta (Homo sapiens) (UniProt Q03181); test: qHTS assay for small molecule agonists of peroxisome proliferator-activated receptor delta signaling (AID 588534)
Peroxisome proliferator-activated receptor delta (Homo sapiens), sequence (Q03181 whole entry, looked up): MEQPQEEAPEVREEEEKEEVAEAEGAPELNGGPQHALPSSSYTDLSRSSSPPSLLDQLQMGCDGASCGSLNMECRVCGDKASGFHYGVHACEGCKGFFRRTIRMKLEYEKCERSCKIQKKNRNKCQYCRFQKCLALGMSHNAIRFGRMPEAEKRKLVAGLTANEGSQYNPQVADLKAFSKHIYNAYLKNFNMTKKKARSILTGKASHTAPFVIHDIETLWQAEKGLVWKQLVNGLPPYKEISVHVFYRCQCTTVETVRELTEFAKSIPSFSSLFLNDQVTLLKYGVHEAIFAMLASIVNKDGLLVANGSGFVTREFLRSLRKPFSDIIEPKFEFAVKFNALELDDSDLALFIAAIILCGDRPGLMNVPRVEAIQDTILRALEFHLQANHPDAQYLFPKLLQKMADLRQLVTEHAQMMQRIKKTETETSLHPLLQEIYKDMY
In short: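 Agonist-mode beta-lactamase reporter readout (CCF4 dye, 2 h at RT) after 18 h at 37 °C exposure to a titration; Hill-equation fitting gave EC50 and maximal response.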

[5] = biological target: Peroxisome proliferator-activated receptor gamma (Homo sapiens) (UniProt P37231); test: qHTS assay for small molecule antagonists of peroxisome proliferator-activated receptor gamma signaling (AID 588537; active = well fitted inhibition curve with a large enough effect in the signal ratio, with a control signal flat, not every such curve was filed as active; the % refers to the signal ratio;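 note: reporter cells co-stimulated with 50 nM rosiglitazone agonist during compound treatment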)
Peroxisome proliferator-activated receptor gamma (Homo sapiens), sequence (P37231 whole entry, looked up): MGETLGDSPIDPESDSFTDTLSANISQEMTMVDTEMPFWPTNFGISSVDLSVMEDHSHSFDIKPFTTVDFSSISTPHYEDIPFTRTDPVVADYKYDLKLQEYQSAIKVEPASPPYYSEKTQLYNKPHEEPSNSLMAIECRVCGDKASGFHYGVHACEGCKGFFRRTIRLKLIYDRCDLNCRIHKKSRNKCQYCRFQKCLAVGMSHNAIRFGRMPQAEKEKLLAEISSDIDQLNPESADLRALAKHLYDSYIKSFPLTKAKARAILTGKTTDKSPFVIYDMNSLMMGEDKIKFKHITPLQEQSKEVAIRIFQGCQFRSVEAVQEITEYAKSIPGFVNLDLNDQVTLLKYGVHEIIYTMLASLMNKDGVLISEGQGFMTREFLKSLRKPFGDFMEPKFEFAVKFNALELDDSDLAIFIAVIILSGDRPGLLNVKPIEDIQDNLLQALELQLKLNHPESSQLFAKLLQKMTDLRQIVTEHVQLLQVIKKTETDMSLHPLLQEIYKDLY
In short: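 Antagonist-mode β-lactamase reporter screen run as a titration series. HEK293 PPARγ-UAS-bla cells are stimulated with rosiglitazone (50 nM final) for 16 h, then CCF4 is read at 460/530 nm. Data are scaled between DMSO and rosiglitazone and fitted to the Hill equation.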

[6] = biological target: Vitamin D3 receptor (Homo sapiens) (UniProt P11473); test: qHTS assay for small molecule antagonists of vitamin D receptor signaling (AID 588541);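 note: receptor activated by calcitriol during compound treatment; series mostly up to about 77 µM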
Vitamin D3 receptor (Homo sapiens), sequence (P11473 whole entry, looked up): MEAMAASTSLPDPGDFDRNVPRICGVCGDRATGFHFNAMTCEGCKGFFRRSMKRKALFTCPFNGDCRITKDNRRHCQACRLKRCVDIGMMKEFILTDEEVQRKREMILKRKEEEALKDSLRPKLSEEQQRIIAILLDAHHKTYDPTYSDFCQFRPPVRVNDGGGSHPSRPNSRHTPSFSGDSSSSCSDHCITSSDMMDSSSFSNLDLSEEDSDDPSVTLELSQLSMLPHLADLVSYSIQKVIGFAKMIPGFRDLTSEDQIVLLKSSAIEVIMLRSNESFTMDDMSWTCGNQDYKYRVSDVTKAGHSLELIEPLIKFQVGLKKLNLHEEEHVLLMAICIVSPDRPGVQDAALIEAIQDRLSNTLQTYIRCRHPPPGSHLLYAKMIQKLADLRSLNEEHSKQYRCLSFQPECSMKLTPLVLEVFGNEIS
In short: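 Antagonist-mode beta-lactamase reporter assay: HEK293T VDR-UAS-bla cells were exposed to titrated compound alongside 1-alpha,25-dihydroxyvitamin D3 at 3 nM final for 16 h. Values were normalized to the 50 nM agonist control and DMSO basal, with IC50 and efficacy from Hill equation fits.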

[7] = biological target: Thyroid hormone receptor beta (Homo sapiens) (UniProt P10828); test: qHTS assay for small molecule agonists of thyroid hormone receptor beta signaling (AID 588545)
Thyroid hormone receptor beta (Homo sapiens), sequence (P10828 whole entry, looked up): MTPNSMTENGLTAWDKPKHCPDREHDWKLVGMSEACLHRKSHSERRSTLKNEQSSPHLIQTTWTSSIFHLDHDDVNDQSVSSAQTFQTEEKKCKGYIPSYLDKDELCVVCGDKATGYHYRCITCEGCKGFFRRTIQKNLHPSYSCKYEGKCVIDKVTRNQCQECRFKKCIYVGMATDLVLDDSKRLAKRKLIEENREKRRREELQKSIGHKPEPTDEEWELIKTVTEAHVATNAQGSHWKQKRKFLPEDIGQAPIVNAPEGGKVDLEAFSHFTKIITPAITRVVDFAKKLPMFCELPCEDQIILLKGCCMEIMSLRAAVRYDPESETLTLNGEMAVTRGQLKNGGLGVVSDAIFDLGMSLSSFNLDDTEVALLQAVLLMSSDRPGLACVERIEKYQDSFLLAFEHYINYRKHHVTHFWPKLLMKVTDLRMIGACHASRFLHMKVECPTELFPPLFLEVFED
In short: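 Compounds were tested as agonists in TR-UAS-bla-GripTite HEK 293 cells. After 18 hrs at 37 C, CCF4 substrate was added and fluorescence read after 2 hrs at room temperature.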

[8] = qHTS assay for small molecule antagonists of retinoid X receptor alpha signaling (AID 588546; active = well fitted inhibition curve with a large enough effect in the signal ratio, with a control signal flat, not every such curve was filed as active; the % refers to the signal ratio;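 note: cells stimulated with 9-cis-retinoic acid as agonist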); conditions: HEK293T RXRa-UAS-bla, beta-lactamase ratio, antagonist mode; measured here: W530 green channel, cytotoxicity proxy
In short: (§1)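 Beta-lactamase reporter inhibition, read as CCF4 fluorescence ratio (ex 405, em 460/530 nm) after 2 h at RT. HEK293T UAS-bla cells, 2500/well, were stimulated with 9-cis-RA at 500 or 100 nM final alongside test compound for 18 h at 37 C.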

[9] = biological target: Retinoic acid receptor RXR-alpha (Homo sapiens) (UniProt P19793); test: as above; conditions: HEK293T RXRa-UAS-bla, beta-lactamase ratio, antagonist mode
Retinoic acid receptor RXR-alpha (Homo sapiens), sequence (P19793 whole entry, looked up): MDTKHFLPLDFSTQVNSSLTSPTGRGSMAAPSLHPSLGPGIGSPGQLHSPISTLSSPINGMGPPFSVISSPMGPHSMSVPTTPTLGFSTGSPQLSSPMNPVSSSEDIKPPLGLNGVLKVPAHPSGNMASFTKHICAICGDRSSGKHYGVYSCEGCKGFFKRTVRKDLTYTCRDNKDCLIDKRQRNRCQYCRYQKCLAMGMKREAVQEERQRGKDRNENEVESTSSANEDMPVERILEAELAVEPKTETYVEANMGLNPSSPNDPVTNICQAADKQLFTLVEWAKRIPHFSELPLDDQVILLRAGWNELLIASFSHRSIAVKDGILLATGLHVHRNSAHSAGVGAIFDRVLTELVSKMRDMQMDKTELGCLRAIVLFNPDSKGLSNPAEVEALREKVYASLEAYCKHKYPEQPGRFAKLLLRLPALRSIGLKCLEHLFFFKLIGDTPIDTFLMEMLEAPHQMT
In short: as §1

[10] = qHTS assay for small molecule activators of the p53 signaling pathway (AID 651743; active = well fitted activation curve with a large enough effect in the signal ratio, not every such curve was filed as active; the % refers to the signal ratio; note: series mostly up to about 92 µM); conditions: HCT-116 p53RE-bla, beta-lactamase FRET ratio, 16 h; activation: stronger effect = higher value
In short: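 After 16 hours compound treatment at 37 C, HCT-116 cells stably expressing p53RE-driven beta-lactamase were loaded with LiveBLAzer B/G FRET substrate for 2 hours at room temperature. Fluorescence intensity served as the p53 activation read-out.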

[11] = qHTS assay for environmental chemicals that activate the Aryl hydrocarbon Receptor (AhR) signaling pathway (AID 651777; active = well fitted curve in the direction sought with a large enough effect; an effect the other way counts as inactive or inconclusive; note: nearly all actives have a fitted effect of over 15% in size); conditions: 1A2-DRE human hepatoma cells, luciferase, 24 h; activation: stronger effect = higher value
In short: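 Concentration–response screening used 1,200 1A2-DRE cells per well, 24 hr compound exposure (37 C, 5% CO2), and One-Glo luminescence as the AhR-driven CYP1A2 reporter signal.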

[12] = biological target: Peroxisome proliferator-activated receptor alpha (Homo sapiens) (UniProt Q07869); test: qHTS assay for small molecule agonists of the peroxisome proliferator-activated receptor alpha (PPARalpha) signaling pathway (AID 651778; active = well fitted curve in the direction sought with a large enough effect; an effect the other way counts as inactive or inconclusive); conditions: PathHunter PPARalpha complementation, chemiluminescence, 6 h; max response: stronger effect = higher value
Peroxisome proliferator-activated receptor alpha (Homo sapiens), sequence (Q07869 whole entry, looked up): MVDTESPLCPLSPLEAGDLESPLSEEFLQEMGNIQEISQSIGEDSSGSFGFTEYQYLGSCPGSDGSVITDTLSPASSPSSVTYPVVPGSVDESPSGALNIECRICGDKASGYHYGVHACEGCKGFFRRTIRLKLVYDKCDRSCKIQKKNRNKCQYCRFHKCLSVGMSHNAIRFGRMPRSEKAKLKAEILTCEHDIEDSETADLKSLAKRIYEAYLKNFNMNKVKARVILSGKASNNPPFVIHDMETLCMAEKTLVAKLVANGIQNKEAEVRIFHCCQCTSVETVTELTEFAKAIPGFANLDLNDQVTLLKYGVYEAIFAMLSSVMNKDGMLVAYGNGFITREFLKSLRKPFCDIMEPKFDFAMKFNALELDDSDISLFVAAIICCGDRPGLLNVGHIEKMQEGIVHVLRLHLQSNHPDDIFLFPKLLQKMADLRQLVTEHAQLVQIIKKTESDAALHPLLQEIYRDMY
In short: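 Chemiluminescence from complemented enzyme reported PPARalpha activation in cells after 6 hr of compound treatment at 37 C. The detection reagent was incubated for 60 min at room temperature, and compounds were scored as agonists.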

[13] = qHTS assay for cell viability of HEK293 cells (AID 743288; active = well fitted curve in the direction sought with a large enough effect; an effect the other way counts as inactive or inconclusive; note: nearly all actives have a fitted effect of over 50% in size); conditions: ATP luminescence (CellTiter-Glo), 18 h; max response: stronger effect = lower value
In short: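 Quantitative high-throughput screen: compounds were pinned onto parental HEK293 cells (2,000 per well) after a minimum 5 h settling at 37 C, incubated 18 h at 37 C, and intracellular ATP measured by luciferase luminescence.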

[14] = qHTS assay for cell viability of the p53RE-bla HCT-116 cell line (AID 743292; active = well fitted curve in the direction sought with a large enough effect; an effect the other way counts as inactive or inconclusive; note: nearly all actives have a fitted effect of over 55% in size)
In short: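 Compound-exposed HCT-116 (p53RE-bla) cells, 4,000 per well, were kept 16 h at 37 C following a 5 h preincubation. Cell number was estimated from total ATP by CellTiter-Glo luminescence read after 30 min at room temperature.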

[15] = biological target: Peroxisome proliferator-activated receptor gamma (Homo sapiens) (UniProt P37231); test: qHTS assay for small molecule agonists of peroxisome proliferator-activated receptor gamma signaling (AID 588536; active = well fitted curve in the direction sought with a large enough effect in the signal ratio, with a control signal flat, not every such curve was filed as active; the % refers to the signal ratio)
In short: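 Using GeneBLAzer HEK293 cells, response was quantified by CCF4 fluorescence and normalized between basal DMSO (0%) and rosiglitazone 2 uM (100%); curves yielded half-maximal stimulation concentration and efficacy.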

[16] = qHTS assay for small molecule agonists of retinoid X receptor alpha signaling (AID 588544); conditions: HEK293T RXRa-UAS-bla, beta-lactamase reporter, 18 h; 530 nm emission
[17] = biological target: Retinoic acid receptor RXR-alpha (Homo sapiens) (UniProt P19793); test: as above
[18] = qHTS assay for small molecule agonists of the antioxidant response element (ARE) signaling pathway measured by Nrf2-dependant transcriptional activity (AID 720636; active = well fitted curve in the direction sought with a large enough effect in the repeat runs; an effect the other way counts as inactive or inconclusive;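 note: HepG2 cells with an ARE-driven luciferase reporter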)
In short: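 Attachment 6 hr at 37 C, then compound versus DMSO vehicle for 16 hr in ARE-luc HepG2 cells (1% dialyzed FBS); luminescence recorded 30 min after ONE-Glo addition at room temperature.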

[19] = qHTS assay for small molecule agonists of the antioxidant response element (ARE) signaling pathway measured by Nrf2-dependant transcriptional activity - cell viability counter screen (AID 720653; active = well fitted curve in the direction sought with a large enough effect in the repeat runs; an effect the other way counts as inactive or inconclusive); conditions: ARE-bla HepG2 viability, CellTiter-Glo ATP luminescence, 16 h; max response: stronger effect = lower value
In short: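 Cytotoxicity counter screen: intracellular ATP quantified by CellTiter-Glo luminescence in the same ARE-bla HepG2 plates, after 16 h compound exposure and a 2 h beta-lactamase substrate step.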

[20] = biological target: Nuclear receptor subfamily 1 group I member 2 (Rattus norvegicus) (UniProt Q9R1A7); test: qHTS assay for small molecule activators of the rat pregnane X receptor (rPXR) signaling pathway (AID 651751; call rule not given here); conditions: rPXR reporter cells, luciferase (One-Glo), 24 h
Nuclear receptor subfamily 1 group I member 2 (Rattus norvegicus), sequence (Q9R1A7 whole entry, looked up): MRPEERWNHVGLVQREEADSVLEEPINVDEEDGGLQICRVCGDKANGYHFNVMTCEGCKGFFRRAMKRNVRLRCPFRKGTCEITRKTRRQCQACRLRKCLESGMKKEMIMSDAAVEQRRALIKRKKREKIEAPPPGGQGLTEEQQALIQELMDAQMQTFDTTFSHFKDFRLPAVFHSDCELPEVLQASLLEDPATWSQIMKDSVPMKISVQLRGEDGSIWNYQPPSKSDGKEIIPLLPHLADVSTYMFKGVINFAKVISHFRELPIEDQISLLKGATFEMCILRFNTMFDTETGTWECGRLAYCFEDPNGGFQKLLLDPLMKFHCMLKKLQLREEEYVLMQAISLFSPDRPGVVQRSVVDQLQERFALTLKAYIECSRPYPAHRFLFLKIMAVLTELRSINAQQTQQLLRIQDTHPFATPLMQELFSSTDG

Compound	Potency [1]	Potency [2]	Potency [3]	outcome [4]	Potency [5]	Potency [6]	Potency [7]	max response [8]	max response [9]	activation [10]	activation [11]	max response [12]	max response [13]	Potency [14]	Potency [15]	max response [16] [%]	Potency [17]	Potency [18]	max response [19]	max response [20]
CC1CCCCC1NC(=O)Nc1ccccc1 (stereo not drawn)	inactive	inactive	inactive	inactive	inactive	inactive	inactive	-4.7%	-9.04% (inactive)	0.836% (inactive)	6.72% (inactive)	-0.607% (inactive)	-11.4% (inactive)	inactive	–	–	–	–	–	–
Cc1cc(Cl)ccc1OCC(=O)O	inactive	inactive	inactive	–	inactive	inactive	inactive	-3.03% and 10.9%	3.77% (inactive) and -0.223% (inactive)	-6.22% (inactive) and 0.0507% (inactive)	0.725% (inactive) and -1.61% (inactive)	0.459% (inactive) and -1.12% (inactive)	-1.7% (inactive) and -11.8% (inactive)	inactive	inactive	-7.53	inactive	inactive	17.3% (inactive) and -19.3% (inactive)	-1.6% (inactive) and -6.7% (inactive)
O=c1[nH]c2ccccc2c(=O)o1	inactive	inactive	inactive	inactive	inactive	inactive	inactive	-14.4%	-21.4% (inactive)	1.12% (inactive)	0.82% (inactive)	-3.96% (inactive)	-10.1% (inactive)	inactive	inactive	-6.9	inactive	inactive	-1.48% (inactive)	-5.81% (inactive)
O=P(O)(O)CCCl	inactive	inactive	–	inactive	inactive	inactive	inactive	-6.38%	5.61% (inactive)	-3.48% (inactive) and 2.67% (inactive)	-0.0383% (inactive) and -0.0843% (inactive)	0.775% (inactive) and -1.46% (inactive)	-9.79% (inactive) and -10.1% (inactive)	inactive	inactive	–	–	inactive	–	-9.16% (inactive) and -4.17% (inactive)
COP(=S)(OC)Oc1ccc([N+](=O)[O-])c(C)c1	inactive	inactive	inactive	inactive	inactive	inactive	inactive	-7.02%	-30.1% (inactive)	-5.64% (inactive)	2.78% (inactive)	-4.6% (inactive)	-7.08% (inactive)	inactive	inactive	-4.53	inactive	inactive	–	-1.75% (inactive)
COC(=O)c1ccccc1CS(=O)(=O)NC(=O)Nc1nc(OC)cc(OC)n1	inactive	inactive	inactive	inactive	inactive	inactive	inactive	1.62%	-11% (inactive)	-2.78% (inactive)	-0.954% (inactive)	-0.343% (inactive)	-8.65% (inactive)	inactive	inactive	-9.59	inactive	inactive	–	-0.458% (inactive)
CCOC1Oc2ccc(OS(C)(=O)=O)cc2C1(C)C (stereo not drawn)	inactive	inactive	–	inactive	inactive	inactive	inactive	-7.46%	-7.44% (inactive)	–	1.08% (inactive)	-0.11% (inactive)	-23.7% (inactive)	inactive	inactive	7.47	inactive	–	-22.7% (inactive)	11.5% (inactive)
COCc1cnc(C2=NC(C)(C(C)C)C(=O)N2)c(C(=O)O)c1 (stereo not drawn)	inactive	inactive	inactive	inactive	inactive	inactive	inactive	-13.7%	6.51% (inactive)	–	1.65% (inactive)	0.0113% (inactive)	-3.54% (inactive)	inactive	inactive	–	–	inactive	4.02% (inactive)	-0.0309% (inactive)
CCOc1nc(NC)nc(NC(=O)NS(=O)(=O)c2ccccc2C(=O)OC)n1	inactive	inactive	inactive	inactive	inactive	–	inactive	-10.6%	20.8% (inactive)	-5.96% (inactive)	0.873% (inactive)	-5.58% (inactive)	9.14% (inactive)	–	inactive	–	–	inactive	13.3% (inactive)	1.05% (inactive)
CCC(C)n1c(=O)[nH]c(C)c(Br)c1=O (stereo not drawn)	inactive	inactive	–	–	inactive	inactive	inactive	-12.2%	5.41% (inactive)	-1.24% (inactive)	4.91% (inactive)	-0.488% (inactive)	-3.11% (inactive)	inactive	inactive	0.805	inactive	inactive	4.81% (inactive)	-6.26% (inactive)
CCCCN(CC)C(=O)SCCC	inactive	inactive	inactive	inactive	inactive	inactive	inactive	-6.82%	3.02% (inactive)	2.73% (inactive)	–	0.725% (inactive)	-1.81% (inactive)	inactive	inactive	-10.1	inactive	inactive	–	4.32% (inactive)
